Experimental data reported in PubChem BioAssay (NCI).
Compounds without any hit were thinned out: in the full panel of roughly 79,000, 15% have a hit. Rule as the data show it: active = growth inhibition above about 70%; inactive = the rest.

What was measured:
[1] = NCI Yeast Anticancer Drug Screen. Data for the rad50 strain (AID 155);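 also: 0% = growth of vehicle-only cultures of the same strain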; settings: S. cerevisiae rad50 strain growth inhibition; at 50.0 µM; hits give high values
How it was run: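 Growth of the mutant yeast was measured after compound exposure and referenced to vehicle-treated cultures.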

[2] = NCI Yeast Anticancer Drug Screen. Data for the mec2-1 strain (AID 157); settings: S. cerevisiae mec2-1 strain, at 50.0 µM, hits give high values
How it was run: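 Readout is yeast growth inhibition, normalised to vehicle-treated controls, in the mec2-1 strain exposed to compound.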

[3] = NCI Yeast Anticancer Drug Screen. Data for the sgs1 mgt1 strain (AID 161);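 also: 0% = growth of cultures given vehicle only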; settings: S. cerevisiae sgs1 mgt1 strain, at 50.0 µM, hits give high values
How it was run: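 Compounds are added to genetically altered yeast, and growth is compared with cultures given vehicle alone to give percent inhibition.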

[4] = NCI Yeast Anticancer Drug Screen. Data for the cln2 rad14 strain (AID 165);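 also: 0% = growth equal to vehicle treated cultures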; settings: S. cerevisiae cln2 rad14 strain, at 50.0 µM, hits give high values
How it was run: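 Relative to vehicle controls, growth inhibition of compound-treated cln2 rad14 yeast was recorded.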

[5] = NCI Yeast Anticancer Drug Screen. Data for the bub3 strain (AID 167); settings: S. cerevisiae bub3 mutant strain, at 50.0 µM, hits give high values
How it was run: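 Whole-cell yeast assay. The mutant strain was incubated with compounds, and growth inhibition was determined by comparison with vehicle-treated cells.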

[6] = NCI Yeast Anticancer Drug Screen. Data for the mlh1 rad18 strain (AID 175); settings: S. cerevisiae mlh1 rad18 strain growth inhibition; at 50.0 µM; hits give high values
How it was run: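 Test agents were incubated with a yeast strain of defined genotype (DNA damage repair defect). Inhibition of growth was derived by comparison with vehicle-exposed cultures.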

Measured: growth inhibition

Nc1cc(S(=O)(=O)F)cc(Cl)c1O
inactive: [1] 25.2% | [2] -3.55% | [3] 14.9% | [4] -61.2% | [5] 23.2% | [6] 24.6%

CC(=O)Nc1ccc(-c2ccccc2)cc1
inactive: [1] 39.7% | [2] 24.8% | [3] 46.6% | [4] 17.9% | [5] -0.5% | [6] 32.9%

COc1cc2c(cc1OC)-c1c3c(cc4c1[C@H](C2)N(C)CC4)OCO3
inactive: [1] -5% | [2] -7.7% | [3] -19.8% | [4] 6.75% | [5] -14.2% | [6] -25.5%

O=C1NC(=O)C(=Cc2ccccn2)C(=O)N1
inactive: [1] -0.95% | [2] -25% | [3] -0.45% | [4] 18.6% | [5] -6.4% | [6] 2.3%

CCCCC(=O)[O-].N.N.N.N.N.[Co+3].[O-][Cl+3]([O-])([O-])[O-]
inactive: [1] -19.9% | [2] 19.4% | [3] -18.4% | [4] 21.4% | [5] -0.3% | [6] -16%

O=C(Sc1c[nH]c(=O)[nH]c1=O)c1ccc(N(CCCl)CCCl)cc1
inactive: [1] 29.6% | [2] -18.4% | [3] 19.9% | [4] -24.8% | [5] -6.3% | [6] -1.05%

Cc1cn([C@H]2CC3C(CON3C)O2)c(=O)[nH]c1=O (stereo partly specified)
inactive: [1] 3.3% | [2] 7.55% | [3] 1.15% | [4] -3.55% | [5] -8.55% | [6] -37.4%

[Pd].c1ccc([PH+](CC[PH+](c2ccccc2)c2ccccc2)c2ccccc2)cc1.c1ccc([PH+](CC[PH+](c2ccccc2)c2ccccc2)c2ccccc2)cc1
inactive: [1] 24.8% | [2] 12.8% | [3] 59.5% | [4] 15.1% | [5] 15.7% | [6] 24.2%

CCOC(=S)S.[Ag]
inactive: [1] 1.6% | [2] -17.4% | [3] -2.05% | [4] -31.6% | [5] -15.2% | [6] 14.4%

Cc1cc(CCl)cc(=O)[nH]1
inactive: [1] -9.75% | [2] -0.7% | [3] -7.55% | [4] -8.9% | [5] -20.6% | [6] 12.2%

CCOP(=O)(O)C1CCCC(C)[N-]1.CCOP(=O)(O)C1CCCC(C)[N-]1.[Cu+2] (stereo unspecified)
inactive: [1] 49.4% | [2] 33.6% | [3] 31.7% | [4] 45.2% | [5] 2.9% | [6] 26.6%

CNP1(N(C)C)=NP(NC)(N(C)C)=NP(NC)(N(C)C)=N1 (stereo unspecified)
inactive: [1] -13.9% | [2] 12.9% | [3] -10.6% | [4] -6.85% | [5] 6.6% | [6] 10.4%

O=[As](O)(O)CC(Br)CBr (stereo unspecified)
inactive: [1] 5.5% | [2] 12% | [3] 5.95% | [4] -7.3% | [5] 41.1% | [6] -3.4%

CCOC(=O)C(O)(c1ccccc1)c1ccccc1
inactive: [1] 2.05% | [2] -5.95% | [3] 6.85% | [4] 16.8% | [5] -3.35% | [6] 31%

C(=C\c1cccs1)/CN1CCC2CCC(C2)C1 (stereo unspecified)
inactive: [1] -3.25% | [2] -4.15% | [3] 2.1% | [4] -17.1% | [5] 6.35% | [6] -10.8%

COc1ccc(O)c2c(=O)c3c(OC)cc4c(c3oc12)[C@@H]1C=CO[C@@H]1O4
inactive: [1] 16.6% | [2] -29.6% | [3] 17.5% | [4] -2.9% | [5] -9.65% | [6] 9.2%

c1ccc2c(c1)sc1ccccc12
inactive: [1] 15.5% | [2] -13.7% | [3] 16.9% | [4] -29.4% | [5] -8.6% | [6] 15.2%

c1ccc([Se+](c2ccccc2)c2ccccc2)cc1
inactive: [1] 16.8% | [2] -46.5% | [3] 1.75% | [4] -10.1% | [5] -1.55% | [6] 17.9%

NS(=O)(=O)CC1CC[CH-]CC1.[Cl-].[Cl-].[Cl-].[Cl-].[Cl-].[Sb+5].c1ccncc1
inactive: [1] 11.3% | [2] -14.1% | [3] -10% | [4] -12.2% | [5] -20.4% | [6] 18.1%

Clc1cccc(Cl)c1C(Cl)Cl
inactive: [1] -7.45% | [2] -17.2% | [3] -3.15% | [4] -4.4% | [5] -6.65% | [6] -11.2%

CC(=O)Nc1cc([As]=O)ccc1O (stereo unspecified)
inactive: [1] 29.2% | [2] 25.2% | [3] 31.8% | [4] 10.6% | [5] 50.8% | [6] 32.6%

COC(=O)CN(CCCl)P1(=O)OCCCN1CCCl (stereo unspecified)
inactive: [1] -17.4% | [2] -1.1% | [3] -5.5% | [4] 0.2% | [5] 10.3% | [6] -4.8%

CCC(CC)CNC(=O)C(Cl)Cl
inactive: [1] -2.25% | [2] -9.8% | [3] 18.6% | [4] -18.1% | [5] -3.4% | [6] -1%

CCOC(=O)CN(Cc1ccccc1)Cc1c(C(=O)c2ccccc2)c2ccccc2n1C(=O)c1ccccc1
inactive: [1] 3.75% | [2] -11.8% | [3] -10.9% | [4] -75.2% | [5] -16.6% | [6] -18.6%

C=[CH][Sn]([Cl])([Cl])[CH]=C.CN(C)P(=O)(N(C)C)N(C)C
inactive: [1] 28.5% | [2] 32.5% | [3] 44.4% | [4] 28.1% | [5] 53.3% | [6] 54.1%

CC1OC(OC2CCC3(C=O)C4CCC5(C)C(C6=CC(=O)OC6)CCC5(O)C4CCC3(O)C2)C(O)C(O)C1O (stereo unspecified)
inactive: [1] 14.3% | [2] -8.35% | [3] -5.65% | [4] 13.5% | [5] -9.15% | [6] -4.3%

O=C1C=CC(=Nc2ccc(N(CCCl)CCCl)cc2)C=C1
inactive: [1] 39.5% | [2] 18.8% | [3] 13.3% | [4] 3.5% | [5] 7.1% | [6] 3.5%

C/C(=N\O)C(CN1CCCCC1)C(c1ccccc1)c1c(O)c2ccccc2oc1=O (stereo unspecified)
inactive: [1] 17.9% | [2] 2.05% | [3] 24.6% | [4] 28.6% | [5] 21.4% | [6] 26.9%

CCC[As](=O)(O)Cc1ccccc1C
inactive: [1] 4.3% | [2] -5.4% | [3] 7.8% | [4] -1.3% | [5] 18% | [6] 22.1%

S=P(Oc1cc(Cl)c(Cl)cc1Cl)(N1CCOCC1)N1CCOCC1
inactive: [1] 37.1% | [2] 8.85% | [3] 42% | [4] 35% | [5] 12.3% | [6] 19.9%

CCCCCCCC(=O)O.[Sn]
inactive: [1] -2.25% | [2] -7.35% | [3] -9.6% | [4] -45.9% | [5] 12.1% | [6] -19%

O=Cc1ccccc1O.[La]
inactive: [1] -7.9% | [2] -28.1% | [3] 14.1% | [4] -5.45% | [5] -7.7% | [6] 2.15%

O=C(NC1=NN(Cc2ccccc2)C(=O)C1)c1ccc(S(=O)(=O)F)cc1
inactive: [1] -0.35% | [2] -14.9% | [3] 19.6% | [4] 9.55% | [5] 9.8% | [6] 11.6%

CC(C)[C@@H]1ON1C(C)c1ccccc1 (stereo partly specified)
inactive: [1] 21.3% | [2] -10.1% | [3] 25.8% | [4] 11.6% | [5] 27.4% | [6] 16%

CCOC(=O)C(N)C[S][Sn]([CH3])([CH3])[Cl] (stereo unspecified)
inactive: [1] 19.1% | [2] 21.8% | [3] 20.6% | [4] 18.2% | [5] 21.7% | [6] -26.6%

O=c1c2cc(Br)cc(Br)c2nc(CCCl)n1-c1ccc(O)c([N+](=O)[O-])c1
inactive: [1] -2% | [2] 15.8% | [3] -9.95% | [4] 16.3% | [5] -7.5% | [6] -0.8%

CC[N+](CC)(CC)CC.[C-]#[O+].[C-]#[O+].[C-]#[O+].[Cr+4].[c-]1[c-][c-][cH-][c-]1
inactive: [1] 11.3% | [2] 12.4% | [3] 8.75% | [4] -10.8% | [5] 6.65% | [6] -5.8%

N.N.NC(CS)C(=O)[O-].NC(CS)C(=O)[O-].[Pt+4] (stereo unspecified)
inactive: [1] 15% | [2] -4% | [3] 3.25% | [4] -21.6% | [5] -12.8% | [6] 15.4%

Cn1nnnc1NC#N
inactive: [1] -9.15% | [2] 4.85% | [3] 1% | [4] 6.7% | [5] 23.4% | [6] -4.25%

COC(C)C(O)(C(=O)OCC1=CCN2CCC(O)C12)C(C)(C)O (stereo unspecified)
inactive: [1] 1.25% | [2] -5.35% | [3] 21.4% | [4] 5.4% | [5] 10.1% | [6] -52.4%

CC(C)=CC1C(C(=O)OCc2cc3c(cc2Cl)OCO3)C1(C)C (stereo unspecified)
inactive: [1] 8.65% | [2] 12.1% | [3] -15.2% | [4] -48.9% | [5] 14.9% | [6] -3.9%
